The source of these data is PubChem BioAssay (NCI).

Holding throughout (test): NCI-60 one-dose screen, 48 h (100 = growth as untreated, 0 = no growth, -100 = all killed)
What all share (conditions): 10 µM unless noted

Test [1] deals with SR leukemia.
The test system of test [2] is RPMI-8226 leukemia.
In test [3] the test system is OVCAR-8 ovarian.
Test [4] relates to OVCAR-5 ovarian.
Test [5] has as its system OVCAR-4 ovarian.
In test [6] the test system is SK-OV-3 ovarian.
In test [7] the test system is IGROV1 ovarian.
The test system of test [8] is HS 578T breast.
Test [9] has as its system NCI/ADR-RES ovarian.
In test [10] the test system is T-47D breast.
The subject of test [11] is BT-549 breast.
The subject of test [12] is MDA-MB-435 melanoma.
For test [13], the system named is SW-620 colon.
In test [14] the test system is MCF7 breast.
Test [15] deals with HCT-116 colon.
The subject of test [16] is HCC-2998 colon.
In test [17] the test system is KM12 colon.
In test [18] the test system is OVCAR-3 ovarian.

“And” between values parts separate entries of the source, which are not always exact repeats. Equal values may be shown once. About 83,000 compounds went through this panel and 20% of them were active in at least one assay; those are over-represented in the sample as a whole.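 Note: values are percent growth. 100 is the growth of untreated cells, values between 100 and 0 indicate rising inhibition; between -100 and 0 indicates cell death.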 The source made the active and inactive calls. The calls were made as follows: active = growth percent below 10; inactive = the rest.

Consider `O=S(=O)(Oc1ccc(-c2cn3ccoc3n2)cc1)c1cccc(C(F)(F)F)c1`, for which the growth in [1] is 100% (inactive); in test [2] it was 94.4% (inactive); in test [3], 101% (inactive); in [4] it was 103% (inactive); in test [5], 102% (inactive); in [6] it was 117% (inactive). Moreover, the growth in test [7] was 106% (inactive); in [8] it was 98.6% (inactive); in test [9] it was 106% (inactive); in test [10] it was 85.5% (inactive); in [11], 98.8% (inactive); in [12] it was 101% (inactive). The growth in test [13] was 103% (inactive); in test [14], 89.5% (inactive); in [15] it was 102% (inactive); in [16], 99.8% (inactive); in test [17], 95.7% (inactive).

In the case of `CCS(=O)(=O)Nc1ccc(C(=O)CC2(O)C(=O)Nc3ccccc32)cc1` (configuration not stated), the growth is 99.2% (inactive) in test [1]; 101% (inactive) in test [2]; 101% (inactive) in test [3]; 102% (inactive) in [4]; 108% (inactive) in test [5]; 105% (inactive) in test [6]. Further, the growth in test [7] is 90% (inactive); in [8], 104% (inactive); in test [9], 96.7% (inactive); in [10], 89.1% (inactive); in [11] it was 116% (inactive); in [12] it was 108% (inactive). Also, the growth in [13] is 103% (inactive); in [14], 92.3% (inactive); in test [15], 104% (inactive); in test [16], 100% (inactive); in test [17], 101% (inactive).

For the compound `COc1ccc2[nH]cc(-c3nn4cc(-c5ccncc5)nc4s3)c2c1`, the growth is 61.5% (inactive) in test [1]; 43.8% (inactive) in [2]; 52% (inactive) in test [3]; 107% (inactive) in test [4]; 71.1% (inactive) in test [5]; 88.3% (inactive) in [6]. Further, the growth in [7] is 41.4% (inactive); in [8] it was 87.5% (inactive); in [9] it was 48.9% (inactive); in [10] it was 7.81% (active); in [11] it was 74.8% (inactive); in [12] it was 90.2% (inactive). Moreover, the growth was 66.3% (inactive) in [13]; 11.2% (inactive) in test [14]; 52.8% (inactive) in [15]; 81.4% (inactive) in test [16]; 64.1% (inactive) in [17].

As to `C1=CC(c2nn3c(-c4ccccc4)nnc3s2)=Cc2ccccc2O1`, the growth is 11.9% (inactive) in [1]; 35.6% (inactive) in [2]; 65.5% (inactive) in [3]; 87.6% (inactive) in test [4]; 73.7% (inactive) in test [5]; 106% (inactive) in test [6]. Further, the growth was 64.3% (inactive) in test [7]; 61.1% (inactive) in test [8]; 85.2% (inactive) in [9]; 19.7% (inactive) in test [10]; 77.9% (inactive) in test [11]; 46.7% (inactive) in test [12]. Also, the growth in test [13] was 16.6% (inactive); in [14] it was 30.7% (inactive); in test [15] it was 41.1% (inactive); in test [16], 97% (inactive); in test [17], 85.5% (inactive).

Regarding `Brc1cccc(-c2cc(-c3cnc4c(c3)OCCO4)n[nH]2)c1`, the growth in test [1] is 13.4% (inactive); in test [2], 26.2% (inactive); in test [3], 46.4% (inactive); in test [4], 72.3% (inactive); in test [5] it was 82.5% (inactive); in test [6] it was 77.1% (inactive). Also, the growth in test [7] was 45% (inactive); in test [8], 76.1% (inactive); in test [9], 10.9% (inactive); in [10], 40.2% (inactive); in test [11], 67.3% (inactive); in [12], -29.3% (active). For the same compound, the growth in test [13] was 25.3% (inactive); in [14], 10% (inactive); in test [15], 27.4% (inactive); in test [16] it was 46.7% (inactive); in test [17] it was 41.6% (inactive).

Consider `Cc1cccc(N2CCN(C3=C(Cl)C(=O)c4ncccc4C3=O)CC2)c1`, for which the growth in [1] was 3.39% (active); in test [2] it was 46.8% (inactive); in [3] it was 80.6% (inactive); in test [4], 111% (inactive); in test [5] it was 67% (inactive); in test [6] it was 92.9% (inactive). In addition, the growth in test [7] was 73.1% (inactive); in test [8] it was 70.6% (inactive); in [9], 78.7% (inactive); in test [10] it was -39.5% (active); in test [11], 97.9% (inactive); in test [12] it was 11.8% (inactive). The growth in test [13] was 11% (inactive); in test [14], 5.92% (active); in test [15], -16.3% (active); in test [16] it was 107% (inactive); in test [17] it was 92.2% (inactive).

In the case of `COc1ccc2c(c1)c(/C=N/Nc1ccnc3cc(Cl)ccc13)cn2C`, the growth in test [1] is -22.6% (active); in test [2], -43% (active); in test [3], -66.8% (active); in [4] it was -87.3% (active); in test [5] it was -76.7% (active); in test [6], -89.2% (active). The growth is -82% (active) in [7]; -53.1% (active) in [8]; -71.1% (active) in test [9]; -64.1% (active) in test [10]; -76.9% (active) in test [11]; -92.9% (active) in test [12]. The growth in test [13] was -76.6% (active); in test [14], -80.2% (active); in test [15], -82.3% (active); in [16] it was -86.3% (active); in [17], -78.1% (active).

For the compound `CN1CCN(Cc2ccc(NC(=O)c3cncc(C#Cc4cnc(N)nc4)c3)cc2C(F)(F)F)CC1`, the growth in test [1] is 16.3% (inactive); in test [2], 22.7% (inactive); in test [3] it was 33.1% (inactive); in test [4], 29.6% (inactive); in [5] it was 45.1% (inactive); in test [6] it was -21.2% (active). The growth in test [7] is 14.6% (inactive); in test [8] it was -12.5% (active); in test [9], 60.1% (inactive); in test [10], 19% (inactive); in test [11], 38.5% (inactive); in test [12] it was 12.9% (inactive). For the same compound, the growth is 10.4% (inactive) in test [13]; 27.6% (inactive) in [14]; 3.4% (active) in test [15]; 42.5% (inactive) in [16]; 9.4% (active) in test [17].

With `CCCCCCCCCC(=O)NC(C)(C)C(=O)N1CCC[C@H]1C(=O)N[C@@H](CC(C)C)C(=O)N[C@@](C)(CC)C(=O)N[C@@H](CCC(N)=O)C(=O)N[C@H](CCC(N)=O)C(=O)NC(C)(C)C(=O)NC(C)(C)C(=O)N[C@@H](CCC(N)=O)C(=O)N[C@H](CC(C)C)C(=O)N[C@H](CO)CC(C)C`, the growth in test [1] is -77.5% (active) and 1.34% (active); in [2], -67.5% (active) and -26% (active); in test [3], -86.4% (active) and -49.5% (active); in test [4] it was -97.7% (active) and -82.4% (active); in test [5] it was -20.8% (active) and 50.4% (inactive); in test [6] it was -70.9% (active) and 19.4% (inactive). The growth in test [7] was -87% (active) and 5.72% (active); in test [18], -23.8% (active); in test [8], -71.3% (active) and -59% (active); in test [10], -34.9% (active) and -12.9% (active); in test [11], -84.8% (active) and -76.9% (active); in test [13], -83.6% (active) and -50.6% (active). For the same compound, the growth was -83.8% (active) and -76.9% (active) in [14]; -67.5% (active) and 1.05% (active) in test [15]; -89.2% (active) and -59.5% (active) in test [16]; -89.6% (active) and -89.8% (active) in [17].
